Structures can show the parent of a compound that is named as a salt. ± gives the standard deviation of the averaged measurements. Some results are limits rather than exact numbers.

The assay deals with Toxoplasma gondii RH (in HFF). The assay can be described thus: parasite growth relative to the screen mean (all compounds = 100%); higher = less inhibition of parasite growth. The following applies: 5 µM; 72 h; oxygen 21 %. The gist of the method: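 Values give growth relative to the screen mean. The screen mean (all compounds) is set at 100%, and two screens were averaged. Compounds at 5 µM final were placed on confluent human foreskin fibroblasts, which were infected within 2 h with RH β-Gal–GFP Toxoplasma (MOI 1:5) and kept 72 h at 21% O2 before a CPRG β-Gal readout against in-plate standard curves.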
Turning to `CC(C)NCC(O)c1ccc2ccccc2c1` (centres undefined) [Pronethalol hydrochloride], the parasite growth worked out at 117 ± 28%. `CN(C)C(=O)C(=O)c1cn(C)c2cc(Cl)c(C(=O)N3CCC(Cc4ccc(F)cc4)CC3)cc12` yielded a parasite growth of 140 ± 28%. As to `O=C(O)CC/C=C\C[C@H]1CO[C@@H](c2ccccc2Cl)O[C@H]1c1ccccc1O`, the parasite growth was 79.02 ± 0.65%. `CCCCC[C@H](O)/C=C/[C@H]1[C@H](O)CC(=O)[C@@H]1C/C=C\CCCC(=O)O` [Prostaglandin E2]: the parasite growth is 122 ± 1.1%. As to `COc1nccc(-c2c(-c3ccc(F)cc3)ncn2C2CCC(O)CC2)n1` (centres undefined), the parasite growth was below 0%.

`N[C@@H](CSC(c1ccccc1)(c1ccccc1)c1ccccc1)C(=O)O` [S-Trityl-L-cysteine]: the parasite growth was found to be 118 ± 8.6%.

`O=C(O)CCC/C=C\CC1C(O)CC(O)C1/C=C/C(O)COc1cccc(Cl)c1` (racemic) [(±)-Cloprostenol sodium salt] gave a parasite growth of 121 ± 15%. Compound `CN(C(=O)CCCOc1ccc2[nH]c(=O)ccc2c1)C1CCCCC1` [Cilostamide] displayed a parasite growth of 69.6 ± 26%.

In turn, `CN1CCN(C(=O)c2nc3ccc(Cl)cc3[nH]2)CC1` came in with a parasite growth of 133 ± 14%. `COc1cccc2c1C(=O)c1c(O)c3c(c(O)c1C2=O)C[C@@](O)(C(=O)CO)C[C@@H]3O[C@H]1C[C@H](N)[C@H](O)[C@H](C)O1` [Doxorubicin hydrochloride]: the parasite growth turned out to be 18.4 ± 7.7%. For `CC(=O)N(O)[C@@H]1c2cc(C#N)ccc2OC(C)(C)[C@H]1O` the value was 92.8 ± 30%. For `CCCn1c(=O)c2[nH]c(C3CCCC3)nc2n(CCC)c1=O` the value was 103 ± 7%. Compound `CCS(=O)(=O)N(C)[C@H]1c2cc(C#N)ccc2OC(C)(C)[C@@H]1O` (racemic) [Chromanol 293B] displayed a parasite growth of 142 ± 10%. With `N[C@@H](CS(=O)O)C(=O)O` [L-Cysteinesulfinic acid], the parasite growth was determined as 61 ± 6.7%.

`CCOc1ccccc1OC(c1ccccc1)C1CNCCO1` (centres undefined) [Reboxetine mesylate] came in with a parasite growth of 102 ± 5.2%. The compound `COC(=O)c1c(C)[nH]c(C)c1C(=O)c1ccccc1Cc1ccccc1` showed a parasite growth of 116 ± 37%. For `CC(C)(Sc1ccc(CCN(CCCCC2CCCCC2)C(=O)NC2CCCCC2)cc1)C(=O)O` the value was 87.9 ± 17%; for `COc1cc(N)c(Cl)cc1C(=O)CCC1CCN(CCNS(C)(=O)=O)CC1`, 74.1 ± 2.4%; for `Nc1nc2ccc(Cl)cc2c2nc(-c3ccco3)nn12`, 131 ± 14%.

Take `Cc1cc(C(C)(C)C)c(O)c(C)c1CC1=NCCN1` [Oxymetazoline hydrochloride]: the parasite growth came out at 196 ± 16%. On to `CNC(=O)c1cc2c(cn1)[nH]c1ccccc12`, for which the parasite growth stood at 124 ± 19%. `CC(Cc1ccccc1)(NC(=O)CN)c1ccccc1` (centres undefined) [Remacemide hydrochloride] displayed a parasite growth of 129 ± 5.9%. `CS(=O)(=O)Nc1c(O)ccc2c1CCCC2C1=NCCN1` (centres undefined): the parasite growth was 101 ± 12%. Take `NC(=O)c1ccc(-c2nc(-c3ccccn3)c(-c3ccc4c(c3)OCO4)[nH]2)cc1`: the parasite growth is 36.2 ± 32%.

The values are drawn from the supplement of paper PMC4894684.
